Data: PubChem BioAssay AID1578 (Sanford-Burnham Center for Chemical Genomics, 2009)
About 3,000 (1%) of roughly 290,000 compounds were called active. Many of the other results were omitted from the sample, so actives are more common in it than they were. A number with no mark means an inactive call. Rule as the data show it: active = inhibition mostly above about 36% (no sharp cut-off); inactive = mostly below about 34%.

Assay: inhibition of NOD1-driven NF-kB reporter – cell-based, luminescence, uHTS, primary screen (AID 1578);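 also: HEK-293T reporter cells stimulated with the NOD1 agonist gamma-tri-DAP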
Conditions: NOD1-driven NF-kB luciferase reporter cells, at 4 µM, stronger effect = higher value

Compound	inhibition
O=C(Nc1nc2cc3c(cc2s1)OCCO3)c1cccc(S(=O)(=O)N2CCOCC2)c1	5.8%
CCc1ccc(-c2cc(C)no2)cc1S(=O)(=O)N1CCN(c2ccc(F)cc2)CC1	5.8%
CCC(C(=O)c1ccc2ncccc2c1)c1ccccc1 (stereo not given)	-3.6%
Cc1cccc(CCNC(=O)CNS(=O)(=O)c2ccc3nc(C)sc3c2)c1	12.4%
Cc1nc(Cl)c(C(=O)NCc2ccccc2)c(C)c1[N+](=O)[O-]	-6.1%
COc1cc(/C=N/NC(=O)CCOc2ccccc2C)cc(Br)c1O	-26.7%
COc1cc(Cl)ccc1OCc1cc(C(=O)N(C)Cc2cccc3cnccc23)no1	11.4%
CCOC(=O)c1c(-c2ccc(C)cc2)csc1NC1=NS(=O)(=O)c2ccccc21	24%
Cc1nc2cc(CO)ccc2n1C	-15.3%
COc1ccc(NC(=S)NCCc2c[nH]c3ccccc23)c(OC)c1	17.2%
N#C/C(=C/c1ccc(Sc2nc3ccccc3[nH]2)o1)c1cccc(Br)c1	3.1%
O=CN1CCN(C(=O)c2ccc(-c3nc4ccccc4s3)s2)CC1	-25.6%
COc1ccc(NC(=O)c2cc([N+](=O)[O-])ccc2O)cc1	99.1% (active)
COc1cc(/C=C(\C#N)C(N)=O)ccc1OS(=O)(=O)c1ccc(C)cc1	14.7%
O=C(Nc1nc2ccccc2[nH]1)c1cc2ccccc2o1	73.5% (active)
CN1CCc2c(sc(NC(=O)C3COc4ccccc4O3)c2C(N)=O)C1 (stereo not given)	-27.9%
Nc1nc(-c2ccccc2)c(N=Nc2ccc(Cl)cc2)s1	14.5%
COc1cccc(C2CC(c3cccs3)=NN2S(C)(=O)=O)c1 (stereo not given)	47.7% (active)
Cc1ccc(-c2nc3cnccn3c2Nc2c(C)cccc2C)o1	71% (active)
COc1cc(C(=O)N/N=C/c2ccc3c(c2)c2ccccc2n3C)ccc1O	32.9%

Compound	inhibition
Cc1cc(Cl)ccc1NC(=S)NC1CCCC1	24%
Cc1cc(S(=O)(=O)NCCc2ccccc2)c(C)s1	15.9%
Cc1cccc(-n2ncc3c(N(C)Cc4ccccc4)ncnc32)c1	2.1%
COc1ccc(-n2c(Cc3cccn3C)nnc2SCC(=O)Nc2ccc(Cl)cc2)cc1	39.9%
O=C(COC(=O)c1ccc(S(=O)(=O)N2CCc3ccccc3C2)cc1)NC1CCS(=O)(=O)C1 (stereo not given)	3.9%
CC1CC(=S)Nc2ccccc2N1Cc1ccccc1 (stereo not given)	-2.8%
CCOC(=O)c1c2c3c(cccc3[nH]c1=O)C(=O)c1ccccc1-2	-40.2%
COc1cccc(NC(=O)N2CCCC(C(=O)NCc3ccc(F)cc3)C2)c1 (stereo not given)	-13.5%
CNc1ccccc1C(C)(C)c1cc(-c2cccc(OC)c2)no1	53.1% (active)
COc1ccc(C(=O)CN2C(=O)c3ccccc3C2=O)cc1	-9.8%
Cc1ccc2nc3sc(C(=O)Nc4ccc(N5CCOCC5)cc4)c(N)c3cc2c1	-21.9%
Cn1c(=O)n(C)c2cc(NC(=O)c3ccccc3NS(C)(=O)=O)ccc21	44.4%
CCOC(=O)N1CCN(C(=O)c2c[nH]c3ccc(S(=O)(=O)N(C)c4ccc(F)cc4)cc3c2=O)CC1	-23.5%
COc1ccccc1CCNC(=O)c1ccoc1C	-33.7%
Cc1cc(NC(=O)CSc2nnc(CNC(=O)c3ccc(F)cc3)o2)no1	-38.1%
CCn1cc(Br)c(C(=O)Nc2sc3c(c2C(N)=O)CCCC3)n1	-18.1%
O=C(CCN1C(=O)/C(=C/c2ccc3c(c2)OCO3)SC1=S)Nc1ccccc1	-5.3%
CCc1cccc(C)c1NC(=O)C(c1ccccc1)N1CCC1=O (stereo not given)	-22.7%
O=C(CNCc1ccc(F)cc1)Nc1ccc(S(=O)(=O)N2CCOCC2)cc1	-26.8%
CN(C)c1ccc(C(=O)Nc2nc3c(s2)CCCC3)cc1	25.6%

Compound	inhibition
Cn1c(SCC(=O)NCC2CCCO2)nc2c(c1=O)SCC2 (stereo not given)	-11.7%
Cc1noc(NC(=O)c2ccc(Cl)cc2)c1Cl	-33%
Oc1c(Br)cc(Br)cc1CNn1cnnc1	5.1%
CC1=CC(=C2C(=O)c3ccccc3C2=O)C=C(C)O1	-62.6%
CCC(=O)N1CCN(c2nc(C)nc3sc(C)c(C)c23)CC1	9.5%
CCOC(=O)c1sc2ccccc2c1OC(=O)c1ccccc1OC	46.4%
Oc1c(C=NCc2ccc(F)cc2)[nH]c2ccc(Br)c(Cl)c12	-16.1%
Cc1ccc(-n2nnc(-c3nccs3)n2)cc1	77.8% (active)
CN(c1ccccc1)S(=O)(=O)c1ccc(Cl)c(C(=O)Nc2ccc(-c3nc4ccccc4[nH]3)cc2)c1	4.8%
CCCCN(CC)S(=O)(=O)c1c(C)[nH]c(=O)[nH]c1=O	-34.4%
COC(=O)c1ccc(NC(=O)c2ccccc2NS(C)(=O)=O)cc1	-12%
COC(=O)c1c(N)sc(Cc2ccccc2)c1C	-28.7%
COc1ccc2c(c1)c(CC(=O)Nc1nnc(C3CC3)s1)c(C)n2C(=O)c1ccc(Cl)cc1	64.9% (active)
O=C(CSc1nnnn1-c1ccccc1)CC(=O)Nc1ccc(Cl)cc1	73.1% (active)
O=C(O)CSc1c2c(nc3cc(C(=O)NCCN4CCOCC4)ccc13)CCC2	91.8% (active)
COC(=O)CN1C(=S)N(c2ccc(Cl)cc2)C(=O)C1CC(=O)Nc1ccccc1 (stereo not given)	-29.4%
COc1ccc(CNC(=O)Cc2cn(C)c3ccccc23)c(OC)c1	-7.1%
O=C(/C=C/Nc1ccc(Br)cc1F)c1ccco1	53.7% (active)
CSc1ccc(C(=O)C2CCCN(C(=O)c3ccc(C)nc3)C2)cc1 (stereo not given)	-25.1%
Cc1c(C)n(-c2ccccc2)c2ncnc(NCCN(C)C)c12	1.2%
